Test results: PubChem BioAssay AID504942 (Broad Institute, 2011)
Potency and affinity values are given separately. Active and inactive are the calls of the source. Entries that show only a call come without a potency. No rule for the calls is given here.

Experiment: toxicity to human HeLa cells – cell-based, 48 h, plate reader, cherry-picks, cytotoxicity control, dose response (AID 504942)
Details: series mostly up to 38 µM

For `N#CC1C(C#N)C2CCC1C1C2N1c1ccccc1` (stereo unspecified), the outcome was “inactive”.
